Compounds without any hit were thinned out: in the full panel of roughly 83,000, 20% have a hit.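 The endpoint reported here, percent growth, reads 100 for growth as untreated, 0 for no net growth and -100 for all cells dead.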 The source made the active and inactive calls. The calls were made as follows: active = growth percent below 10; inactive = the rest.
System: RXF 393 renal
Test: NCI-60 one-dose screen, 48 h (100 = growth as untreated, 0 = no growth, -100 = all killed)
Settings: 10 µM unless noted

Row | Structure (SMILES) | growth
1 | Cc1ccc2c(n1)C(=O)C(Cl)=C(Nc1cccc(C(C)C)c1)C2=O | 73.1% (inactive)
2 | Cn1cc(-c2cc(N)n3nc(-c4cn(C)c5ccc(F)cc45)cc3n2)c2cc(F)ccc21 | 26.2% (inactive)
3 | Cn1c(SCC(=O)c2cccs2)nc2ccccc2c1=O | 107% (inactive)
4 | CCCC(=O)NC(c1ccc(N(CC)CC)cc1)c1cc(C)c2cccnc2c1O (centres undefined) | 43.1% (inactive)
5 | COC(=O)C1CCCN(S(=O)(=O)/N=C2\NC(=O)NC2=C(Cl)Cl)C1 (centres undefined) | 121% (inactive)
6 | O=C(N/N=C/c1ccc([N+](=O)[O-])s1)c1[nH]c2ccc(Br)cc2c1-c1ccccc1 | 39.3% (inactive)
7 | C=C1CC[C@H]2[C@@](C)(CCC3OC(c4ccc(OCc5cn(C6CC(OC(C)=O)C(OC(C)=O)C(COC(C)=O)O6)nn5)cc4)OC[C@]32C)[C@@H]1/C=C/C1=CCOC1=O (some centres undefined) | 103% (inactive)
8 | COc1ccc([C@@H]2c3[nH]c4ccccc4c3CC3C(=O)N(C4CCN(Cc5c(F)cccc5F)CC4)CC(=O)N32)c(OC)c1 (some centres undefined) | 56.4% [5.26 µM] (inactive)
9 | O=C(N/N=C/c1ccc(Br)s1)c1[nH]c2ccc(Br)cc2c1-c1ccccc1 | 60% (inactive)
10 | O=C1c2c(c3c4cccnc4[nH]c3c3ccc4ccccc4c23)C(=O)N1CCO | 101% (inactive)
11 | Nc1c(C(=O)Nc2ccc(C(F)(F)F)cc2)sc2nc(-c3cnccn3)cc(-c3cccs3)c12 | 25.5% (inactive)
12 | CSc1ccc2c(c1)N(C(=O)/C(C#N)=C/c1c[nH]c3ccccc13)c1ccccc1S2 | 38.8% (inactive)
13 | Cc1cc(C(=O)Nc2sc3c(c2C(N)=O)CCC(=O)C3)ccc1OCCN1CCCCC1 | 112% (inactive)
14 | CN(C)c1ccc(/C=c2\sc3nc4ccccc4n3c2=O)cc1 | 117% (inactive)
15 | CN(C)c1ccc(/C=C2\Cc3c(F)ccc(Br)c3C2=O)cc1 | 108% (inactive)
16 | CN1CCN(Cc2ccc(NC(=O)c3cncc(C#Cc4cnc5ccc(N6CCSCC6)nn45)c3)cc2C(F)(F)F)CC1 | -87.3% (active)
17 | COc1cc(/C=C/C(=O)c2ccc(C)cc2)ccc1Oc1nc(NCCO)nc(N2CCOCC2)n1 | 82.1% (inactive)
18 | O=C(CSc1nnc(-c2ccc3nc(-c4ccc(Cl)cc4)[nH]c3c2)o1)Nc1ccc(C(=O)/C=C/c2ccc(Cl)cc2)cc1 | 104% (inactive)
19 | C#Cc1nc(C2=C(C)C(=N\O)/C(=N/O)C2)cs1 | 104% (inactive)
20 | CCOc1ccc2nc(NC(=O)c3ccc(C(F)(F)F)cc3)sc2c1 | 114% (inactive)

Row | Structure (SMILES) | growth
21 | CC(O)C(NC(=O)C1CCCN1C(=O)CNC(=O)C1CC(=O)NCC(=O)NC(Cc2c[nH]c3ccccc23)C(=O)NC(Cc2ccc(O)cc2)C(=O)NCC(=O)NC(CO)C(=O)NC(CCC(N)=O)C(=O)NC(Cc2c[nH]c3ccccc23)C(=O)N1)C(=O)NCC(=O)NC(CCC(N)=O)C(=O)NC(CCCNC(=N)N)C(=O)NC(CC(=O)O)C(=O)O (centres undefined) | 116% (inactive)
22 | CC1=C(C)C(=O)C(Nc2ccccc2)=C(Cl)C1=O | 96.8% (inactive)
23 | CO/N=C1\CCc2c(sc(NC(=O)c3cccc(C(F)(F)F)c3)c2C(N)=O)C1 | -6% (active)
24 | COc1ccc(CNS(=O)(=O)/N=C2\NC(=O)NC2=C(Cl)Cl)cc1 | 39.6% (inactive)
25 | NS(=O)(=O)c1cccc(Nc2nc(SCC(=O)c3ccc([N+](=O)[O-])cc3)nc3ccccc23)c1 | 57% (inactive)
26 | Cn1ccnc1C(=O)/C=C/c1ccc(NC(=O)Nc2ccccc2)cc1 | -5.31% (active)
27 | CCOC(=O)c1sc(N)c(C(=O)OCC)c1C | 29.9% (inactive)
28 | CN(C)S(=O)(=O)c1oc(-c2ccccc2)nc1C#N | 39% (inactive)
29 | O=C1Nc2cc(Cl)ccc2/C1=C\c1ccc(OCc2ccc(Br)cc2F)cc1 | -67.3% (active)
30 | COc1cc(/C=C/C(=O)c2cc(OC)c(OC)c(OC)c2)ccc1OCc1ccccc1 | 75% (inactive)
31 | NC(=O)c1cc(-c2ccc3ncnc(N4CCc5cc(F)c(Cl)cc54)c3c2)cnc1N | -17.5% (active)
32 | COc1ccc(NC2=C(Cl)C(=O)C(C)=C(C)C2=O)cc1OC | 108% (inactive)
33 | Cn1ccnc1C(=O)/C=C/c1ccc(NC(=O)Nc2ccc(F)cc2)cc1 | 19.4% (inactive)
34 | O=C(CCN1C(=O)/C(=C/c2ccccc2)SC1=S)N1CCOCC1 | 77.1% (inactive)
35 | Cc1ccc(CNS(=O)(=O)/N=C2\NC(=O)NC2=C(Cl)Cl)cc1 | 96.9% (inactive)
36 | N#Cc1c(-c2ccc(Cl)cc2)nc(SCc2ccc(F)cc2)nc1N1CCNCC1 | 58.5% (inactive)
37 | Clc1ccc(-c2cn3cc(Cc4ccc(Cl)c(Cl)c4)sc3n2)cc1 | 104% (inactive)
38 | COc1ccc(/C=N/NC(=O)c2[nH]c3ccc(Br)cc3c2-c2ccccc2)o1 | 50.9% (inactive)
39 | O=C(Nc1nc2ccc(O)cc2s1)c1cccc(C(F)(F)F)c1 | 103% (inactive)

Source: PubChem BioAssay (NCI)
